Potency and activation data for 23 compounds are collected here from PubChem BioAssay (Tox21).

Active and inactive are the calls of the source. Unless noted, calls come from the whole dose curve.

The test system of assay [1] is thyroid hormone receptor (rat, GH3 cells). As to the kind of experiment: qHTS assay to identify small molecule agonists of the thyroid receptor (TR) signaling pathway (AID 743066). Note: % is set by controls: 0 for no effect and ±100 for the full control effect. On the technique in general: qHTS replaces the single test concentration by a dilution series.
Assay [2] is described as follows: qHTS assay to identify small molecule antagonists of the estrogen receptor alpha (ER-alpha) signaling pathway - cell viability counter screen (AID 743074).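 Note: HEK293 cells carrying ER-alpha-UAS-bla reporter stimulated with 17beta-estradiol; % is set by controls: 0 for no effect and ±100 for the full control effect; nearly all actives have a fitted effect of over 45% in size.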
Assay [3] deals with Estrogen receptor (Homo sapiens) (UniProt P03372). Briefly: qHTS assay to identify small molecule agonists of the estrogen receptor alpha (ER-alpha) signaling pathway (AID 743075). For activation: % is set by controls: 0 for no effect and ±100 for the full control effect.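 Note: HEK293 GripTite cells with ER-alpha and UAS-driven beta-lactamase reporter.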 Note: potency is the fitted concentration of half-maximal effect.
The target is the same in assay [4]. Briefly: qHTS assay to identify small molecule agonists of the estrogen receptor alpha (ER-alpha) signaling pathway using the BG1 cell line (AID 743079; active = well fitted curve in the direction sought with a large enough effect in the repeat runs; inconclusive = weak or mixed curves; inactive = no such curve, though single readings can be large; an effect the other way counts as inactive or inconclusive; note: nearly all actives have a fitted effect of over 20% in size; note: potency is the fitted concentration of half-maximal effect; for activation: % is set by controls: 0 for no effect and ±100 for the full control effect). To be noted: BG1Luc4E2 cells, ERE-luciferase agonist, 22 h; activation: at 70.3 µM (top of the series).
A short description of assay [5]: qHTS assay to identify small molecule antagonists of the estrogen receptor alpha (ER-alpha) signaling pathway using the BG1 cell line (AID 743080). Note: nearly all actives have a fitted effect of over 25% in size. Note: potency is the fitted concentration of half-maximal effect. In short, it runs like this: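 Antagonist mode: compounds in DMSO were pinned onto BG1-Luc-4E2 cells alongside 17beta-estradiol agonist, incubated 21.5 h, and ERE-driven luciferase measured with ONE-Glo. Cytotoxicity was multiplexed using CellTiter-Fluor fluorescence.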

In another assay the target is Aromatase (Homo sapiens) (UniProt P11511). As to the kind of experiment: qHTS assay to identify aromatase inhibitors (AID 743083; active = well fitted curve in the direction sought with a large enough effect in the repeat runs; inconclusive = weak or mixed curves; inactive = no such curve, though single readings can be large; an effect the other way counts as inactive or inconclusive; note: % is set by controls: 0 for no effect and ±100 for the full control effect; nearly all actives have a fitted effect of over 55% in size).
In assay [6] the target is Estrogen receptor (Homo sapiens) (UniProt P03372). As to the kind of experiment: qHTS assay to identify small molecule antagonists of the estrogen receptor alpha (ER-alpha) signaling pathway (AID 743069; active = well fitted curve in the direction sought with a large enough effect in the signal ratio in the repeat runs, not every such curve was filed as active; inconclusive = weak or mixed curves, or effect the other way; inactive = no such curve, though single readings can be large or run the other way; the % refers to the signal ratio; note: % is set by controls: 0 for no effect and ±100 for the full control effect). In short, it runs like this:
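A 17beta-estradiol challenge was applied right after compound transfer to ER-alpha-UAS-bla HEK293 cells previously kept in charcoal-stripped serum. Plates stood 18 hr at 37C and 5% CO2; fluorescence was read following 2 hr FRET substrate loading at room temperature.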

A short description of assay [7]: qHTS assay to identify small molecule antagonists of the estrogen receptor alpha (ER-alpha) signaling pathway using the BG1 cell line - cell viability counter screen (AID 743081; active = well fitted curve in the direction sought with a large enough effect in the repeat runs; inconclusive = weak or mixed curves; inactive = no such curve, though single readings can be large; an effect the other way counts as inactive or inconclusive;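 note: compound given together with 17beta-estradiol as the ER stimulus; nearly all actives have a fitted effect of over 45% in size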; note: potency is the fitted concentration of half-maximal effect).
The nature of assay [8]: qHTS assay to identify small molecule antagonists of the thyroid receptor (TR) signaling pathway (AID 743065; active = well fitted curve in the direction sought with a large enough effect in the repeat runs; inconclusive = weak or mixed curves; inactive = no such curve, though single readings can be large; an effect the other way counts as inactive or inconclusive; note: potency is the fitted concentration of half-maximal effect; nearly all actives have a fitted effect of over 55% in size). The method, boiled down: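 GH3.TRE-Luc rat pituitary cells carrying two TR response elements driving luciferase were plated for 4 h, given compound plus 1 nM T3 (final), and incubated 23.5 h at 37 C. ONE-Glo luminescence measured reporter inhibition; CellTiter-Fluor fluorescence tracked cytotoxicity.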

Estrogen receptor (Homo sapiens), sequence (P03372 whole entry, looked up): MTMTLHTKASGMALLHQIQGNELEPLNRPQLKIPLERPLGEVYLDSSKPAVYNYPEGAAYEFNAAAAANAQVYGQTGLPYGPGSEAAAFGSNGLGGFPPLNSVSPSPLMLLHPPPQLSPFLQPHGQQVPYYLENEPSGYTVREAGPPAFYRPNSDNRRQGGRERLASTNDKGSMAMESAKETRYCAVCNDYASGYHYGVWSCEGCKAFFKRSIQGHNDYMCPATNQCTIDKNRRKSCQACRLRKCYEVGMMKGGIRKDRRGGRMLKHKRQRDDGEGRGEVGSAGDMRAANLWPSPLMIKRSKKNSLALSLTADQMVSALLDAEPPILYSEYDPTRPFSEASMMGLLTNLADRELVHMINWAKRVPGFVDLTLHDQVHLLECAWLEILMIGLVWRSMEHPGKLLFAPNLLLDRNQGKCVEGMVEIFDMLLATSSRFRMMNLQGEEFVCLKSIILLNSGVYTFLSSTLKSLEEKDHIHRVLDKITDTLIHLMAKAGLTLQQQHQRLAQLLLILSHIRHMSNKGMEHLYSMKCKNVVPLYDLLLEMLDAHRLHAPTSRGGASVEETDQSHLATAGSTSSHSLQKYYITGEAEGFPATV
Aromatase (Homo sapiens), sequence (P11511 whole entry, looked up): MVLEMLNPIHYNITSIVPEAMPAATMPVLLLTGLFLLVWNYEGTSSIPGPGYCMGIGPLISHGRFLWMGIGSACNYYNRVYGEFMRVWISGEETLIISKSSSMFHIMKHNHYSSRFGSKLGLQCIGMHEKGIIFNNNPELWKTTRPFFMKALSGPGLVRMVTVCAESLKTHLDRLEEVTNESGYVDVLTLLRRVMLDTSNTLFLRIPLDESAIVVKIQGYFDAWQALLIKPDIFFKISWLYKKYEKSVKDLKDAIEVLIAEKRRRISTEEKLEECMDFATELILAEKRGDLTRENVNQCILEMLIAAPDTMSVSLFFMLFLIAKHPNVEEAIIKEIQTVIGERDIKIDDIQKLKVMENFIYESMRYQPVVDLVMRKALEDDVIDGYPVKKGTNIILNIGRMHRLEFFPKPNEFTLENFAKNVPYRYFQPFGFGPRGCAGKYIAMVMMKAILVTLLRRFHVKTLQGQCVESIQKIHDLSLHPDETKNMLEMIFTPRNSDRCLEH

On to `C=Cc1c(C)c2cc3nc(cc4[nH]c(cc5nc(cc1[nH]2)C(C)=C5CCC(=O)OC)c(CCC(=O)O)c4C)[C@@]1(C)C3=CC=C(C(=O)OC)[C@H]1C(=O)OC`, for which the Potency result (in assay [1]; in [2]; in assay [3]; in assay [4]; in assay [5]; with Aromatase (Homo sapiens)) was “inactive” each time.
For `CC(CN(C)C)CN1c2ccccc2S(=O)(=O)c2ccccc21` (centres undefined), the Potency entry (in [1]; in assay [6]; in assay [2]; in [3]; in [4]; with Aromatase (Homo sapiens)) was “inactive” throughout.
For the compound `CC[C@@H]1/C=C(\C)C[C@H](C)C[C@H](OC)[C@H]2O[C@@](O)(C(=O)C(=O)N3CCCC[C@H]3C(=O)O[C@H](/C(C)=C/[C@@H]3CC[C@@H](Cl)[C@H](OC)C3)[C@H](C)[C@@H](O)CC1=O)[C@H](C)C[C@@H]2OC`, the Potency result (in [1]; in assay [2]; in assay [7]; with Aromatase (Homo sapiens)) was “inactive” in each case.
`CO[C@H]1C[C@@H]2CC[C@@H](C)[C@@](O)(O2)C(=O)C(=O)N2CCCC[C@H]2C(=O)O[C@H]([C@H](C)C[C@@H]2CC[C@@H](OC(=O)C(C)(CO)CO)[C@H](OC)C2)CC(=O)[C@H](C)/C=C(\C)[C@@H](O)[C@@H](OC)C(=O)[C@H](C)C[C@H](C)/C=C/C=C/C=C/1C`: the Potency entry (in assay [6]; in assay [2]; in assay [3]; in [5]; in [7]; with Aromatase (Homo sapiens)) was “inactive” in each case. Also, in [4], the Potency was 23.7 µM (active).
As for `Oc1cc(O)cc(O)c1`, the Potency result (in assay [1]; in assay [2]; in assay [7]; with Aromatase (Homo sapiens)) was “inactive” throughout.
`CN1CCC(OC(=O)C(Oc2ccc(Cl)cc2)Oc2ccc(Cl)cc2)CC1`: the Potency entry in assay [1], in [6], in [2], in [3], in assay [4] and in assay [5] was “inactive” each time. In addition, the Potency result (in [7]; with Aromatase (Homo sapiens)) was “inactive” each time.
With `N#CC(c1ccc(Cl)cc1)c1c(Cl)cc(-n2ncc(=O)[nH]c2=O)cc1Cl` (centres undefined), the Potency in assay [8] is 3.76 µM (active). Moreover, the Potency entry (in [3]; in assay [4]; in [7]; in the assay with Aromatase (Homo sapiens)) was “inactive” each time.
Take `C[C@]12CCC(=O)C[C@@H]1CC[C@@H]1[C@@H]2CC[C@]2(C)C=CC[C@@H]12`: the Potency result (in [1]; in assay [2]; in assay [5]; in assay [7]; in the assay with Aromatase (Homo sapiens)) was “inactive” in each case. Moreover, the Potency in assay [3] is 8.49 µM [inconclusive] (active); in assay [4], 11.9 µM (active).
As to `COc1ccc(C[C@H](C)NC[C@@H](O)c2ccc(O)c(NC=O)c2)cc1`, the Potency entry in [1], in assay [6], in assay [2], in assay [3], in [4] and in [5] was “inactive” throughout.
With `CC(CN1c2ccccc2Sc2cccnc21)N(C)C` (centres undefined), the Potency result in [1], in [6], in assay [2], in assay [4], in assay [5] and in [7] was “inactive” each time. Besides, the Potency entry with Aromatase (Homo sapiens) is “inactive”.
Consider `CCCCCCCCCCCC(=O)N(CCO)CCO`, for which the Potency entry (in assay [1]; in assay [2]; in [3]; in [4]; in [7]; in the assay with Aromatase (Homo sapiens)) was “inactive” each time.
With `COc1cc(Br)c(C[N+]2(CCOCCC3CCC4CC3C4(C)C)CCOCC2)cc1OC` (centres undefined), the Potency result in [6], in assay [2], in assay [3], in [4], in assay [5] and in [7] was “inactive” throughout.
Take `Cn1c(=O)c2c(ncn2CCOC(=O)C(C)(C)Oc2ccc(Cl)cc2)n(C)c1=O`: the Potency result in [1], in assay [6], in assay [2], in assay [3], in [4] and in [7] was “inactive” throughout. Moreover, the Potency result with Aromatase (Homo sapiens) is “inactive”. Further, in assay [5], the Potency is 29.8 µM (active).
On to `O=C(CCCN1CCC(C(=O)c2ccc(F)cc2)CC1)c1ccc(F)cc1`, for which the Potency result in [1], in [6], in assay [2], in assay [3], in [4] and in [5] was “inactive” each time. Also, the Potency entry (in assay [7]; with Aromatase (Homo sapiens)) was “inactive” in each case.
Turning to `CC(=O)Oc1cccc(C(=O)O)c1OC(C)=O`, the Potency entry (in [1]; in assay [2]; in assay [7]; with Aromatase (Homo sapiens)) was “inactive” each time.
Turning to `CN1CCc2c(c3ccccc3n2Cc2ccccc2)C1`, the Potency entry (in assay [1]; in assay [7]; with Aromatase (Homo sapiens)) was “inactive” each time.
With `CC1CC(OC(=O)C(O)c2ccccc2)CC(C)(C)C1` (centres undefined), the Potency result in [1], in assay [6], in assay [2], in [3], in assay [4] and in [5] was “inactive” each time. Moreover, the Potency result (in assay [7]; in the assay with Aromatase (Homo sapiens)) was “inactive” each time.
For the compound `COc1cc2[nH]c(C)c(CCN3CCN(c4ccccc4)CC3)c2cc1OC`, the Potency result in assay [1], in [6], in [2], in [3], in assay [4] and in assay [5] was “inactive” in each case. The Potency result (in assay [7]; with Aromatase (Homo sapiens)) was “inactive” in each case.
As to `CC(=C\c1ccccc1)/C=C1/SC(=S)N(CC(=O)O)C1=O`, the Potency result in assay [1], in assay [6], in assay [2], in [3], in assay [4] and in assay [5] was “inactive” throughout. The Potency entry in the assay with Aromatase (Homo sapiens) was “inactive”. In addition, in assay [7], the Potency is 29.8 µM (active).
For `CCCCCCC(=O)O[C@H]1CC[C@H]2[C@@H]3CCc4cc(O)ccc4[C@H]3CC[C@]12C`, the Potency in assay [8] is 21.1 µM (active); in [3], 0.0007 µM [inconclusive] (active). Further, the activation in [4] is 66.1% (active). In addition, the Potency entry (in [7]; with Aromatase (Homo sapiens)) was “inactive” throughout.
In the case of `CCC(CN)CC(C)CCNCC(O)CNCC(C)CC(CC)CN` (centres undefined), the Potency entry in [6], in assay [2], in [3], in assay [4], in [5] and in assay [7] was “inactive” each time. Moreover, the Potency result with Aromatase (Homo sapiens) is “inactive”.
In the case of `CCCCCc1ccc(C)cc1O`, the Potency result in [1], in assay [6], in [2], in assay [3], in assay [4] and in assay [7] was “inactive” each time.
Consider `CCCC(=O)Nc1c(I)cc(I)c(CC(CC)C(=O)O)c1I` (centres undefined), for which the Potency entry in [1], in assay [6], in assay [2], in assay [3], in assay [4] and in assay [5] was “inactive” throughout. Also, in the assay with Aromatase (Homo sapiens), the Potency entry is “inactive”.
